Test results as given in PubChem BioAssay (NCI).
Compounds without any hit were thinned out: in the full panel of roughly 79,000, 15% have a hit. Active and inactive are the calls of the source. Cut-off read from the data, not from the text of the source: active = growth inhibition above about 70%; inactive = the rest.

Tests used:
[1] = NCI Yeast Anticancer Drug Screen. Data for the rad52 strain (AID 147);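 note: 0% = growth of vehicle-treated control cultures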; details: S. cerevisiae rad52 mutant growth inhibition, active compounds read high
Procedure, shortened: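 Genetically altered yeast (DNA damage repair defect) treated with compound; inhibition calculated relative to vehicle.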

[2] = NCI Yeast Anticancer Drug Screen. Data for the wt1 strain (AID 149);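 note: 0% = growth of vehicle-treated wt1 cultures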; details: S. cerevisiae wt1 strain (SPY 50644) growth inhibition, active compounds read high
Procedure, shortened: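 Measured: growth of wt1 yeast under compound versus vehicle treatment, reported as inhibition.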

[3] = NCI Yeast Anticancer Drug Screen. Data for the rad50EPP+ strain (AID 151);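 note: 0% = growth of vehicle-treated control cultures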; details: S. cerevisiae rad50 mutant strain, active compounds read high
Procedure, shortened: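 Strain rad50EPP+; compound exposure; % growth inhibition vs vehicle.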

[4] = NCI Yeast Anticancer Drug Screen. Data for the rad50 strain (AID 155);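 note: 0% = growth of vehicle-only cultures of the same strain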; details: S. cerevisiae rad50 strain growth inhibition, active compounds read high
Procedure, shortened: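 Growth of the mutant yeast was measured after compound exposure and referenced to vehicle-treated cultures.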

[5] = NCI Yeast Anticancer Drug Screen. Data for the mec2-1 strain (AID 157); details: S. cerevisiae mec2-1 strain, active compounds read high
Procedure, shortened: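 Cells of the genetically defined mec2-1 yeast strain are incubated with test compound. Inhibition of growth is calculated against vehicle-treated controls.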

[6] = NCI Yeast Anticancer Drug Screen. Data for the rad14 strain (AID 159);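 note: 0% = growth of vehicle-treated control cultures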; details: S. cerevisiae rad14 strain growth inhibition, active compounds read high
Procedure, shortened: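 Here, inhibition of yeast growth was measured after compound exposure, using a strain with a genetic defect in DNA damage repair and vehicle-treated cultures as the reference.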

[7] = NCI Yeast Anticancer Drug Screen. Data for the sgs1 mgt1 strain (AID 161);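 note: 0% = growth of cultures given vehicle only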; details: S. cerevisiae sgs1 mgt1 strain, active compounds read high
Procedure, shortened: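 Mutant yeast exposed to compound; growth scored against vehicle-only wells.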

[8] = NCI Yeast Anticancer Drug Screen. Data for the CLN2oe strain (AID 163);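 note: 0% = growth of vehicle-only control cultures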; details: S. cerevisiae CLN2oe strain, active compounds read high
Procedure, shortened: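 Strain altered in cell-cycle control, incubated with compound; growth compared to solvent-treated controls.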

[9] = NCI Yeast Anticancer Drug Screen. Data for the cln2 rad14 strain (AID 165);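 note: 0% = growth equal to vehicle treated cultures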; details: S. cerevisiae cln2 rad14 strain, active compounds read high
Procedure, shortened: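 The screen exposed genetically defined yeast (cln2 rad14) to test compounds and scored growth inhibition relative to vehicle-treated controls.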

[10] = NCI Yeast Anticancer Drug Screen. Data for the bub3 strain (AID 167); details: S. cerevisiae bub3 mutant strain, active compounds read high
Procedure, shortened: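 Whole-cell yeast assay. The mutant strain was incubated with compounds, and growth inhibition was determined by comparison with vehicle-treated cells.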

[11] = NCI Yeast Anticancer Drug Screen. Data for the wt2 strain (AID 169);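 note: 0% = growth of vehicle-treated yeast cultures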; details: S. cerevisiae wt2 strain growth inhibition, active compounds read high
Procedure, shortened: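 Steps: yeast strain treated with compound; growth recorded; inhibition calculated relative to cultures given vehicle alone.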

[12] = NCI Yeast Anticancer Drug Screen. Data for the mlh1 strain (AID 171);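 note: 0% = growth of vehicle-treated control cultures of the same strain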; details: S. cerevisiae mlh1 strain growth inhibition, active compounds read high
Procedure, shortened: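 Yeast screen: mutant strain plus compound, growth scored against vehicle control wells.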

[13] = NCI Yeast Anticancer Drug Screen. Data for the sgs1 strain (AID 173);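 note: 0% = growth of vehicle-only control cultures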; details: S. cerevisiae sgs1 mutant, active compounds read high
Procedure, shortened: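 Inhibition of yeast growth served as the measure. The mutant strain was treated with each compound, and growth was normalised to cultures receiving vehicle alone.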

[14] = NCI Yeast Anticancer Drug Screen. Data for the mlh1 rad18 strain (AID 175); details: S. cerevisiae mlh1 rad18 strain growth inhibition, active compounds read high
Procedure, shortened: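 Compound-treated yeast growth, normalised to vehicle controls. Strain bears defined DNA repair mutations.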

[15] = NCI Yeast Anticancer Drug Screen. Data for the rad18 strain (AID 177); details: S. cerevisiae rad18 mutant growth inhibition, active compounds read high
Procedure, shortened: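 Inhibition values reflect reduced yeast growth compared with vehicle-treated controls, using a strain engineered with a DNA damage repair defect.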

[16] = at 5.0 µM (retest, dose inferred, filed as 0.5)
[17] = at 50.0 µM (retest, dose inferred, filed as 5.0)

Measured: growth inhibition

CCC[CH2][Ge]([CH2]CCC)([CH2]CCC)[O]C(=O)C(O)c1ccccc1 (stereo unspecified)
inactive: [1]; at 1.2 µM 1% | [1]; at 3.7 µM 11% | [1]; at 11.0 µM 45% | [2]; at 1.2 µM -4% | [2]; at 3.7 µM -5% | [2]; at 11.0 µM 11% | [2]; at 33.0 µM 60% | [3]; at 1.2 µM -2% | [3]; at 3.7 µM 3% | [3]; at 11.0 µM 8% | [3]; at 33.0 µM 21% | [3]; at 100.0 µM 49% | [4]; at 1.2 µM 3% | [4]; at 3.7 µM 9% | [4]; at 11.0 µM 36% | [5]; at 1.2 µM -1% | [5]; at 3.7 µM 2% | [5]; [16] 50% | [5]; at 11.0 µM 17% | [5]; at 33.0 µM 69% | [5]; [17] 50% | [6]; at 1.2 µM -3% | [6]; at 3.7 µM -7% | [6]; at 11.0 µM -1% | [6]; at 33.0 µM 68% | [8]; at 1.2 µM -3% | [8]; at 3.7 µM 5% | [8]; at 11.0 µM 17% | [9]; [16] 12% | [9]; [17] 12% | [10]; at 1.2 µM -2% | [10]; at 3.7 µM -4% | [10]; [16] 27% | [10]; at 11.0 µM 24% | [10]; [17] 27% | [11]; at 1.2 µM -2% | [11]; at 3.7 µM -2% | [11]; at 11.0 µM 16% | [12]; at 1.2 µM -1% | [12]; at 3.7 µM -2% | [12]; at 11.0 µM 14% | [13]; at 1.2 µM -1% | [13]; at 3.7 µM -1% | [13]; at 11.0 µM 28% | [15]; at 1.2 µM 10% | [15]; at 3.7 µM 7% | [15]; at 11.0 µM 55%
active: [1]; at 33.0 µM 88% | [1]; at 100.0 µM 98% | [2]; at 100.0 µM 99% | [4]; [16] 95% | [4]; at 33.0 µM 90% | [4]; [17] 95% | [4]; at 50.0 µM 90.2% | [4]; at 100.0 µM 97% | [5]; at 50.0 µM 90.5% | [5]; at 100.0 µM 99% | [6]; at 100.0 µM 99% | [7]; [16] 97% | [7]; [17] 97% | [7]; at 50.0 µM 89.5% | [8]; at 33.0 µM 83% | [8]; at 100.0 µM 99% | [9]; at 50.0 µM 91.2% | [10]; at 33.0 µM 88% | [10]; at 50.0 µM 88.3% | [10]; at 100.0 µM 99% | [11]; at 33.0 µM 81% | [11]; at 100.0 µM 99% | [12]; at 33.0 µM 88% | [12]; at 100.0 µM 99% | [13]; at 33.0 µM 91% | [13]; at 100.0 µM 99% | [14]; [16] 84% | [14]; [17] 84% | [14]; at 50.0 µM 89.7% | [15]; at 33.0 µM 89% | [15]; at 100.0 µM 99%

Cc1cccc(C)c1NC(=O)CCC(=O)C(C)C(=O)c1ccc(O)cc1 (stereo unspecified)
inactive: [1]; at 1.2 µM 2% | [1]; at 3.7 µM 1% | [1]; at 11.0 µM 2% | [1]; at 33.0 µM 1% | [1]; at 100.0 µM 0% | [2]; at 1.2 µM -1% | [2]; at 3.7 µM -2% | [2]; at 11.0 µM -1% | [2]; at 33.0 µM -1% | [2]; at 100.0 µM -2% | [3]; at 1.2 µM 0% | [3]; at 3.7 µM -1% | [3]; at 11.0 µM 1% | [3]; at 33.0 µM 1% | [3]; at 100.0 µM 8% | [4]; at 1.2 µM -1% | [4]; at 3.7 µM 0% | [4]; [16] 1% | [4]; at 11.0 µM 1% | [4]; at 33.0 µM 1% | [4]; [17] 2% | [4]; at 50.0 µM 57.6% | [4]; at 100.0 µM 0% | [5]; at 1.2 µM -6% | [5]; at 3.7 µM -5% | [5]; [16] -2% | [5]; at 11.0 µM -6% | [5]; at 33.0 µM -3% | [5]; [17] 8% | [5]; at 50.0 µM 15.1% | [5]; at 100.0 µM -5% | [6]; at 1.2 µM -1% | [6]; at 3.7 µM 2% | [6]; at 11.0 µM 2% | [6]; at 33.0 µM 0% | [6]; at 100.0 µM -1% | [7]; [16] 0% | [7]; [17] 5% | [7]; at 50.0 µM 23.2% | [8]; at 1.2 µM -5% | [8]; at 3.7 µM -4% | [8]; at 11.0 µM -3% | [8]; at 33.0 µM 1% | [8]; at 100.0 µM -3% | [9]; [16] -2% | [9]; [17] 2% | [9]; at 50.0 µM 50% | [10]; at 1.2 µM -2% | [10]; at 3.7 µM -2% | [10]; [16] 0% | [10]; at 11.0 µM -2% | [10]; at 33.0 µM -2% | [10]; [17] 7% | [10]; at 50.0 µM 11.8% | [10]; at 100.0 µM 5% | [11]; at 1.2 µM -1% | [11]; at 3.7 µM -1% | [11]; at 11.0 µM 0% | [11]; at 33.0 µM 0% | [11]; at 100.0 µM -1% | [12]; at 1.2 µM -2% | [12]; at 3.7 µM -3% | [12]; at 11.0 µM -1% | [12]; at 33.0 µM -2% | [12]; at 100.0 µM -1% | [13]; at 1.2 µM -2% | [13]; at 3.7 µM -2% | [13]; at 11.0 µM -2% | [13]; at 33.0 µM -2% | [13]; at 100.0 µM 0% | [14]; [16] -1% | [14]; [17] 6% | [14]; at 50.0 µM 6.95% | [15]; at 1.2 µM -2% | [15]; at 3.7 µM -1% | [15]; at 11.0 µM 0% | [15]; at 33.0 µM -2% | [15]; at 100.0 µM 0%
